Where “and” joins values, the source holds several entries; their conditions need not be identical. Equal entries are not always repeated. Results filed as inconclusive are left out. Entries that show only a call come without a potency. Calls of active or inactive are those of the source. Unless noted, calls come from the whole dose curve; as a rule, active = well fitted curve in the direction sought with a large enough effect in the repeat runs; inconclusive = weak or mixed curves; inactive = no such curve, though single readings can be large; an effect the other way counts as inactive or inconclusive.
What was measured:
[1] = qHTS assay for small molecule agonists of the p53 signaling pathway (AID 651631; calls by dose curve; note: nearly all actives have a fitted effect of over 15% in size)
How it was run: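 Agonist mode screen using a stably integrated beta-lactamase gene under p53 response elements in HCT-116 cells. Compound exposure lasts 16 h at 37 °C; fluorescence intensity is measured following 2 h FRET substrate loading.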

[2] = qHTS assay for small molecule agonists of the p53 signaling pathway - cell viability (AID 651633; calls by dose curve;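 note: p53RE-bla HCT reporter cells with a stable beta-lactamase p53 reporter; series mostly up to about 83 µM; nearly all actives have a fitted effect of over 30% in size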)
How it was run: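 p53RE-bla cells were treated with compound for 16 hours at 37 C. Cytotoxicity was then measured as CellTiter-Glo luminescence after 30 min at room temperature.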

[3] = qHTS assay for small molecule disruptors of the mitochondrial membrane potential - cell viability (AID 720634; calls by dose curve;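 note: human HepG2 liver cancer cells; series mostly up to about 83 µM; nearly all actives have a fitted effect of over 20% in size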)
How it was run: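 HepG2 cells, 2,000 per well, attached overnight, then treated 1 hr at 37 C, 5% CO2. Viability read as ATP by CellTiter-Glo luminescence after 30 min at room temperature. Read in the same wells as the m-MPI membrane-potential dye assay.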

[4] = qHTS assay to test for compound auto fluorescence at 590 nm (red) in HepG2 cells (AID 720674)
How it was run: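 Seeding: 2,000 HepG2 cells/well, MEM/10% FBS, overnight 37 C. Dosing: compound vs DMSO. Incubation: 1 hr, 37 C, 5% CO2. Read: fluorescence 540 ex/590 em, Rose Bengal sodium as red reference.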

[5] = qHTS assay to test for compound auto fluorescence at 535 nm (green) in HepG2 cells (AID 720675)
[6] = qHTS assay to test for compound auto fluorescence at 460 nm (blue) in HEK293 cells (AID 720678)
How it was run: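 HEK293 cells (2,000/well, medium with 10% dialyzed FBS) attached 4-5 hr, then exposed to compound overnight at 37C, 5% CO2. Blue fluorescence read at 405/460 nm, with triamterene as reference fluorophore.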

[7] = qHTS assay to test for compound auto fluorescence at 590 nm (red) in HEK293 cells (AID 720679)
How it was run: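 HEK293 cells (2,000/well, 10% dialyzed FBS) attached 4-5 hr, then dosed with compound or DMSO and incubated overnight at 37C, 5% CO2. Red fluorescence read at 540/590 nm, Rose Bengal sodium as reference fluorophore.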

[8] = qHTS assay to test for compound auto fluorescence at 535 nm (green) in HEK293 cells (AID 720680)
[9] = qHTS assay to test for compound auto fluorescence at 460 nm (blue) in HEK293 cell free culture (AID 720681)
How it was run: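 Compounds were added to cell-free DMEM with 10% FBS and fluorescence read directly. The blue channel used 405 nm excitation and 460 nm emission, with triamterene as the reference fluorophore.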

[10] = qHTS assay to test for compound auto fluorescence at 535 nm (green) in HEK293 cell free culture (AID 720682)
How it was run: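 No cells present: wells hold DMEM supplemented with 10% FBS, into which compound or vehicle is pinned. Green emission is then recorded (485 nm excitation, 535 nm emission) and scaled to fluorescein.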

[11] = qHTS assay to test for compound auto fluorescence at 590 nm (red) in HEK293 cell free culture (AID 720683)
How it was run: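 Cell-free wells of DMEM with 10% FBS received compound, and intrinsic fluorescence was read at excitation/emission 540/590 nm. Values expressed as equivalence to Rose Bengal sodium.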

[12] = qHTS assay to test for compound auto fluorescence at 460 nm (blue) in HepG2 cell free culture (AID 720685)
How it was run: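 Compound (23 nL) or DMSO pinned into cell-free MEM with 10% FBS; blue fluorescence read at 405/460 nm excitation/emission, expressed as auto-fluorescence equivalency to triamterene.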

[13] = qHTS assay to test for compound auto fluorescence at 460 nm (blue) in HepG2 cells (AID 720687)
How it was run: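 HepG2 cells in MEM with 10% FBS, attached overnight at 37 C, were exposed to compound or DMSO for 1 hr at 37 C, 5% CO2. Blue fluorescence was read at 405/460 nm, with triamterene as reference fluorophore.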

[14] = target: Glucocorticoid receptor (Homo sapiens) (UniProt P04150); test: qHTS assay to identify small molecule agonists of the glucocorticoid receptor (GR) signaling pathway (AID 720691; active = well fitted activation curve with a large enough effect in the signal ratio in the repeat runs, not every such curve was filed as active; the % refers to the signal ratio)
How it was run: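 GR-bla HeLa cells carrying a GRE-driven beta-lactamase reporter, exposed to compounds for 18 h at 37 C. Reporter activation read as fluorescence after 2 h with LiveBLAzer B/G FRET substrate at room temperature.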

[15] = target: Glucocorticoid receptor (Homo sapiens) (UniProt P04150); test: qHTS assay to identify small molecule antagonists of the glucocorticoid receptor (GR) signaling pathway (AID 720692; active = well fitted inhibition curve with a large enough effect in the signal ratio in the repeat runs, not every such curve was filed as active; the % refers to the signal ratio)
How it was run: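 GR-bla HeLa cells carrying a GRE-driven beta-lactamase reporter received compound after 4 h plating, then dexamethasone (5 nM final). After 18 h at 37C, the FRET substrate was loaded for 2 h at room temperature and fluorescence read.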

[16] = qHTS assay for small molecules that induce genotoxicity in human embryonic kidney cells expressing luciferase-tagged ATAD5 - cell viability (AID 651634; calls by dose curve; note: nearly all actives have a fitted effect of over 25% in size)
How it was run: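 HEK293T cells carrying luciferase-tagged ATAD5, 2,000 cells/well, exposed to compound for 15.5 hr at 37C. Viability read as live-cell protease activity by CellTiter-Fluor fluorescence after 30 min at 37C.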

[17] = qHTS assay for small molecule disruptors of the mitochondrial membrane potential (AID 720635); note: potency is the fitted concentration of half-maximal effect
How it was run: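 HepG2 cells exposed to compound 1 hr at 37C, then Mito-MPS dye 30 min. Ratio read of aggregate (540/590 nm) versus monomer (490/535 nm) fluorescence.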

[18] = qHTS assay to test for compound auto fluorescence at 590 nm (red) in HepG2 cell free culture (AID 720684)
How it was run: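 Compounds are added to culture medium (MEM, 10% FBS) lacking cells, then fluorescence is read at excitation 540 nm, emission 590 nm, with Rose Bengal sodium as the equivalency standard.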

[19] = qHTS assay to test for compound auto fluorescence at 535 nm (green) in HepG2 cell free culture (AID 720686)
[20] = qHTS assay for small molecules that induce genotoxicity in human embryonic kidney cells expressing luciferase-tagged ATAD5 (AID 651632); note: nearly all actives have a fitted effect of over 15% in size
How it was run: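 HEK293T cells carrying luciferase-tagged ATAD5 were given compound or DMSO vehicle and incubated 16 hr at 37C, 5% CO2. Luciferase activity was read after 30 min at room temperature with Amplite; a rise signals genotoxic stress.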

Chain of Glucocorticoid receptor (Homo sapiens) (P04150 whole entry, looked up): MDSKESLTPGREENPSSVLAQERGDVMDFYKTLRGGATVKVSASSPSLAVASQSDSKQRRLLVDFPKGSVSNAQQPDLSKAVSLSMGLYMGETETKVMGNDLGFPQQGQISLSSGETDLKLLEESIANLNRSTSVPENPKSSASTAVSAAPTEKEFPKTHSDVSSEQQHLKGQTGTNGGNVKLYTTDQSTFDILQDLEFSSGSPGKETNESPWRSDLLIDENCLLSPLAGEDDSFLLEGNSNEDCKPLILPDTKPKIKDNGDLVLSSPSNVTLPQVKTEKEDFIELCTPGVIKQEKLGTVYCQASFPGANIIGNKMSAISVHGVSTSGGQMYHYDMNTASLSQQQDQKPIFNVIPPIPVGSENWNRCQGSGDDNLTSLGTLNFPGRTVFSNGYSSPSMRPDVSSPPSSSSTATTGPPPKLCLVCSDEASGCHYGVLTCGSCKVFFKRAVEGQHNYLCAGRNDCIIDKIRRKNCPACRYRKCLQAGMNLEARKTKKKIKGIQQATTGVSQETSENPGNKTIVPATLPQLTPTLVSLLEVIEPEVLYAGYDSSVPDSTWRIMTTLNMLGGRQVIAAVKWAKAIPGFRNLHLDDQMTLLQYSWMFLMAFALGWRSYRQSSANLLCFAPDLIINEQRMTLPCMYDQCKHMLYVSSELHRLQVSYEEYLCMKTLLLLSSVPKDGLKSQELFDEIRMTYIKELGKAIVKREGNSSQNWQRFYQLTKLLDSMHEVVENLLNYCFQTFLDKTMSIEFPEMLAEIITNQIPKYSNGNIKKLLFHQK

Compound: CCCCCl
- Potency [1]: inactive
- Potency [2]: inactive
- Potency [3]: inactive
- outcome [4]: inactive
- outcome [5]: inactive
- outcome [6]: inactive
- outcome [7]: inactive
- outcome [8]: inactive
- outcome [9]: inactive
- outcome [10]: inactive
- outcome [11]: inactive
- outcome [12]: inactive
- outcome [13]: inactive
- Potency [14]: inactive
- Potency [15]: inactive

Compound: c1ccc2c(c1)-c1cccc3cccc-2c13
- Potency [1]: inactive
- Potency [2]: inactive
- Potency [16]: inactive
- Potency [17]: 61.7 µM (active) and 61.1 µM (active)
- outcome [4]: inactive
- outcome [5]: inactive
- outcome [6]: inactive
- outcome [7]: inactive
- outcome [8]: inactive
- outcome [9]: inactive
- outcome [10]: inactive
- outcome [11]: inactive
- outcome [18]: inactive
- outcome [19]: inactive
- outcome [13]: inactive

Compound: CC(C)(C)NCC(O)c1ccccc1Cl (stereo not drawn)
- Potency [1]: inactive
- Potency [2]: inactive
- Potency [16]: inactive
- Potency [3]: inactive
- outcome [4]: inactive
- outcome [5]: inactive
- outcome [7]: inactive
- outcome [8]: inactive
- outcome [9]: inactive
- outcome [10]: inactive
- outcome [11]: inactive
- outcome [18]: inactive
- outcome [12]: inactive
- outcome [13]: inactive
- Potency [14]: inactive
- Potency [15]: inactive

Compound: CCC[N+](CCC)(CCC)CCC
- Potency [1]: inactive
- Potency [20]: inactive
- Potency [3]: inactive
- Potency [17]: inactive
- outcome [4]: inactive
- outcome [5]: inactive
- outcome [7]: inactive
- outcome [8]: inactive
- outcome [9]: inactive
- outcome [10]: inactive
- outcome [11]: inactive
- outcome [12]: inactive
- outcome [13]: inactive

Compound: O=C(O)C(Cl)(Cl)Br
- Potency [1]: inactive
- Potency [2]: inactive
- Potency [16]: inactive
- Potency [3]: inactive
- outcome [4]: inactive
- outcome [5]: inactive
- outcome [6]: inactive
- outcome [7]: inactive
- outcome [8]: inactive
- outcome [9]: inactive
- outcome [10]: inactive
- outcome [11]: inactive
- outcome [18]: inactive
- outcome [12]: inactive
- outcome [19]: inactive
- outcome [13]: inactive
- Potency [14]: inactive
- Potency [15]: inactive

Compound: CCCC[P+](CC)(CCCC)CCCC (tested in a mixture with another compound)
- Potency [1]: inactive
- Potency [20]: inactive
- Potency [16]: inactive
- Potency [3]: inactive
- outcome [4]: inactive
- outcome [5]: inactive
- outcome [7]: inactive
- outcome [8]: inactive
- outcome [9]: inactive
- outcome [10]: inactive
- outcome [11]: inactive
- outcome [12]: inactive
- outcome [19]: inactive

Compound: CCCCOC(=O)CCC(=O)OCCCC
- Potency [1]: inactive
- Potency [2]: inactive
- Potency [16]: inactive
- Potency [3]: inactive
- Potency [17]: inactive
- outcome [4]: inactive
- outcome [5]: inactive
- outcome [6]: inactive
- outcome [7]: inactive
- outcome [8]: inactive
- outcome [9]: inactive
- outcome [10]: inactive
- outcome [11]: inactive
- outcome [18]: inactive
- outcome [12]: inactive
- outcome [19]: inactive

Compound: Clc1ccc(Cl)c(Cl)c1
- Potency [1]: inactive
- Potency [16]: inactive
- Potency [3]: inactive
- Potency [17]: inactive
- outcome [4]: inactive
- outcome [5]: inactive
- outcome [6]: inactive
- outcome [7]: inactive
- outcome [8]: inactive
- outcome [9]: inactive
- outcome [10]: inactive
- outcome [11]: inactive
- outcome [12]: inactive
- outcome [19]: inactive
- outcome [13]: inactive

Compound: C[N+](C)(C)CCOC(=O)C(O)(c1ccccc1)c1ccccc1
- Potency [1]: inactive
- Potency [2]: inactive
- Potency [16]: inactive
- Potency [3]: inactive
- Potency [17]: inactive
- outcome [4]: inactive
- outcome [5]: inactive
- outcome [6]: inactive
- outcome [7]: inactive
- outcome [8]: inactive
- outcome [9]: inactive
- outcome [10]: inactive
- outcome [11]: inactive
- outcome [18]: inactive
- outcome [12]: inactive
- outcome [19]: inactive
- outcome [13]: inactive

Source: PubChem BioAssay (Tox21)
